{"source": "the supplement of paper PMC12494721", "note": "Structures can show the parent of a compound that is named as a salt. Unmarked numbers belong to inactive results.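 The calls were made as follows: for the amine columns active = adjusted P below 0.05 in both replicates with a change the same way and a mean fold change under 0.8 or over 1.25; inactive = the rest.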"}
{"tested_on": "Escherichia coli IAI1", "test": "fold change of Putrescine concentration vs plate DMSO controls (fold change (ratio)); higher = more amine produced, active = hit call of the paper (significant change in both replicates, either direction)", "settings": "incubation time: 27 h, anaerobic, 37 °C", "outline": "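Anaerobic mGAM cultures of four gut bacterial strains were grown at 37 °C for 27 h in 80 µL wells, starting at OD 0.1 before 1:1 dilution. Compounds were at 20 µM final (sweeteners 50 µM). Whole cultures were extracted with cold acetonitrile/methanol containing 0.1% formic acid and centrifuged. Amines were quantified by LC–triple-quadrupole MS (dynamic MRM) against external calibration curves and drift-corrected within batch. Each value is the fold change versus plate DMSO controls, averaged over 2 biological replicates.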"}
{"smiles": "Oc1c(Cl)cc(Cl)cc1Sc1cc(Cl)cc(Cl)c1O", "note": "[Bithionol] (20 µM)", "fold change of Putrescine concentration": "1.26 (active)"}
{"smiles": "CO[C@@]1(NC(=O)C2SC(=C(C(N)=O)C(=O)O)S2)C(=O)N2C(C(=O)O)=C(CSc3nnnn3C)CS[C@@H]21", "note": "(some centres undefined) [Cefotetan] (20 µM)", "fold change of Putrescine concentration": 0.606}
{"smiles": "N#CC(c1ccc(Cl)cc1)c1c(Cl)cc(-n2ncc(=O)[nH]c2=O)cc1Cl", "note": "(centres undefined) [Diclazuril] (20 µM)", "fold change of Putrescine concentration": 0.911}
{"smiles": "CN(C)CCCN1c2ccccc2Sc2ccc(C(F)(F)F)cc21", "note": "[Triflupromazine hydrochloride] (20 µM)", "fold change of Putrescine concentration": 1.01}
{"smiles": "CCC(=O)OCC(=O)[C@@]1(OC(=O)CC)[C@@H](C)C[C@H]2[C@@H]3CCC4=CC(=O)C=C[C@]4(C)[C@@]3(Cl)[C@@H](O)C[C@@]21C", "note": "[Beclomethasone dipropionate] (20 µM)", "fold change of Putrescine concentration": 0.954}
{"smiles": "O=C1CN(/N=C/c2ccc(-c3ccc([N+](=O)[O-])cc3)o2)C(=O)N1", "note": "[Dantrolene sodium salt] (20 µM)", "fold change of Putrescine concentration": 0.991}
{"smiles": "CC(C)(C(=O)O)c1ccc(C(O)CCCN2CCC(C(O)(c3ccccc3)c3ccccc3)CC2)cc1", "note": "(centres undefined) [Fexofenadine hydrochloride] (20 µM)", "fold change of Putrescine concentration": 0.971}
{"smiles": "C[C@H]1[C@@H](O)O[C@@H]2O[C@@]3(C)CC[C@H]4[C@H](C)CC[C@@H]1[C@@]24OO3", "note": "[Artenimol] (20 µM)", "fold change of Putrescine concentration": 1.02}
{"smiles": "CC(C)(C)NC[C@H](O)COc1ccccc1C1CCCC1", "note": "[Penbutolol sulfate] (20 µM)", "fold change of Putrescine concentration": 1.1}
{"smiles": "Cc1ccc(-c2ncc(Cl)cc2-c2ccc(S(C)(=O)=O)cc2)cn1", "note": "[Etoricoxib] (20 µM)", "fold change of Putrescine concentration": 1.05}
{"smiles": "Clc1ccc(CO/N=C(\\Cn2ccnc2)c2ccc(Cl)cc2Cl)c(Cl)c1", "note": "[Oxiconazole nitrate] (20 µM)", "fold change of Putrescine concentration": 1.04}
{"smiles": "NCc1ccc(S(N)(=O)=O)cc1", "note": "[Mafenide hydrochloride] (20 µM)", "fold change of Putrescine concentration": 1}
{"smiles": "c1ccc(-c2ccc(C(c3ccccc3)n3ccnc3)cc2)cc1", "note": "(centres undefined) [Bifonazole] (20 µM)", "fold change of Putrescine concentration": 1.04}
{"smiles": "OC[C@H]1O[C@@H](O[C@H]2[C@H](O)[C@@H](O)[C@H](O)O[C@@H]2CO)[C@H](O)[C@@H](O)[C@H]1O", "note": "[Lactose] (50 µM)", "fold change of Putrescine concentration": 1.03}
{"smiles": "CC(CNC1CCCCC1)OC(=O)c1ccccc1", "note": "(centres undefined) [Hexylcaine hydrochloride] (20 µM)", "fold change of Putrescine concentration": 1}
{"smiles": "CN(C)CCc1c[nH]c2ccc(Cn3cncn3)cc12", "note": "[Rizatriptan benzoate] (20 µM)", "fold change of Putrescine concentration": 0.97}
{"smiles": "CC[N+]1(CC)CCC(=C(c2ccccc2)c2ccccc2)C1C", "note": "(centres undefined) [Prifinium Bromide] (20 µM)", "fold change of Putrescine concentration": 1.07}
{"smiles": "COc1ccc(C(=O)c2ccc(C)cc2)c(O)c1", "note": "[Mexenone] (20 µM)", "fold change of Putrescine concentration": 1.06}
{"smiles": "CC(C)NCC(O)COc1ccc(CCOCC2CC2)cc1", "note": "(centres undefined) [Betaxolol hydrochloride] (20 µM)", "fold change of Putrescine concentration": 1.02}
{"smiles": "COc1cc(N)cn[n+]1-c1ccccc1", "note": "[Amezinium metilsulfate] (20 µM)", "fold change of Putrescine concentration": 0.969}
{"smiles": "C[C@H](NCc1ccc(OCc2cccc(F)c2)cc1)C(N)=O", "note": "[Safinamide] (20 µM)", "fold change of Putrescine concentration": 1}
{"smiles": "CC#C[C@]1(O)CC[C@H]2[C@@H]3CCC4=CC(=O)CCC4=C3[C@@H](c3ccc(N(C)C)cc3)C[C@@]21C", "note": "[Mifepristone] (20 µM)", "fold change of Putrescine concentration": 1.01}
{"smiles": "O=C1CCC(N2C(=O)c3ccccc3C2=O)C(=O)N1", "note": "(centres undefined) [Thalidomide] (20 µM)", "fold change of Putrescine concentration": 0.97}
{"smiles": "CCCC(=O)Nc1ncnc2c1ncn2[C@@H]1O[C@@H]2COP(=O)(O)O[C@H]2[C@H]1OC(=O)CCC", "note": "[Bucladesine sodium salt] (20 µM)", "fold change of Putrescine concentration": 1.06}
{"smiles": "CCOC(=O)C1=C[C@@H](OC(CC)CC)[C@H](NC(C)=O)[C@@H](N)C1", "note": "[Oseltamivir phosphate] (20 µM)", "fold change of Putrescine concentration": 1.02}
{"smiles": "Brc1c(NC2=NCCN2)ccc2nccnc12", "note": "[Brimonidine L-tartrate] (20 µM)", "fold change of Putrescine concentration": 0.973}
{"smiles": "CC(C)(C)NC[C@H](O)COc1nsnc1N1CCOCC1", "note": "[Timolol maleate salt] (20 µM)", "fold change of Putrescine concentration": 1.12}
{"smiles": "O=C(CCCN1CCC(O)(c2ccc(Cl)cc2)CC1)c1ccc(F)cc1", "note": "[Haloperidol] (20 µM)", "fold change of Putrescine concentration": 1.03}
{"smiles": "OC[C@@H](O)[C@H](O)[C@@H](O)CO", "note": "[Xylitol] (50 µM)", "fold change of Putrescine concentration": 1.03}
{"smiles": "Cc1cnc(C(=O)NCCc2ccc(S(=O)(=O)NC(=O)NC3CCCCC3)cc2)cn1", "note": "[Glipizide] (20 µM)", "fold change of Putrescine concentration": 0.989}
{"smiles": "Fc1ccc([C@@H]2CCNC[C@H]2COc2ccc3c(c2)OCO3)cc1", "note": "[Paroxetine hydrochloride] (20 µM)", "fold change of Putrescine concentration": 0.692}
{"smiles": "Nc1nnc(-c2cccc(Cl)c2Cl)c(N)n1", "note": "[Lamotrigine] (20 µM)", "fold change of Putrescine concentration": 0.946}
{"smiles": "Oc1c(Cl)cc(Cl)c(Cl)c1Cc1c(O)c(Cl)cc(Cl)c1Cl", "note": "(20 µM)", "fold change of Putrescine concentration": 1.06}
{"smiles": "Cc1c(Nc2ncccc2C(=O)O)cccc1C(F)(F)F", "note": "[Flunixin meglumine] (20 µM)", "fold change of Putrescine concentration": 1.07}
{"smiles": "COc1c(O)cc2c(c1O)[C@@H]1O[C@H](CO)[C@@H](O)[C@H](O)[C@H]1OC2=O", "note": "[Bergenin] (20 µM)", "fold change of Putrescine concentration": 0.97}
{"smiles": "Nc1c(CC(=O)O)cccc1C(=O)c1ccc(Br)cc1", "note": "[Bromfenac] (20 µM)", "fold change of Putrescine concentration": 1.02}
{"smiles": "CNC[C@H](O)[C@@H](O)[C@H](O)[C@H](O)CO", "note": "[Meglumine] (20 µM)", "fold change of Putrescine concentration": 1.25}
{"smiles": "O=C(Nc1ccc([N+](=O)[O-])cc1Cl)c1cc(Cl)ccc1O", "note": "[Niclosamide] (20 µM)", "fold change of Putrescine concentration": 1.22}
{"smiles": "CN1CCN2c3ncccc3Cc3ccccc3C2C1", "note": "(centres undefined) [Mirtazapine] (20 µM)", "fold change of Putrescine concentration": 0.964}
